Data reported in PubChem BioAssay AID1851 (National Center for Advancing Translational Sciences (NCATS), 2009).
Where “and” joins values, the source holds several entries; their conditions need not be identical. Identical values can stand only once. Out of some 16,000 compounds screened, about 4,000 (25%) were called active. About 26% were inconclusive and are not listed. Calls come from the whole dose curve; as a rule, active = well fitted curve in the direction sought with a large enough effect; inconclusive = small, poorly fitted or top-dose-only effect, or effect the other way; inactive = no such curve, though single readings can be large or run the other way. Not all results are given here.

The molecules below were run against Cytochrome P450 2C9 (Homo sapiens) (UniProt P11712) (assay: Cytochrome panel assay with activity outcomes). Settings: recombinant CYP, pro-luciferin dealkylation, luminescence, p450-cyp2c9; series mostly up to 57.1 µM; activity, negative = inhibition: at the top concentration.
Cytochrome P450 2C9 (Homo sapiens), sequence (P11712 whole entry, looked up): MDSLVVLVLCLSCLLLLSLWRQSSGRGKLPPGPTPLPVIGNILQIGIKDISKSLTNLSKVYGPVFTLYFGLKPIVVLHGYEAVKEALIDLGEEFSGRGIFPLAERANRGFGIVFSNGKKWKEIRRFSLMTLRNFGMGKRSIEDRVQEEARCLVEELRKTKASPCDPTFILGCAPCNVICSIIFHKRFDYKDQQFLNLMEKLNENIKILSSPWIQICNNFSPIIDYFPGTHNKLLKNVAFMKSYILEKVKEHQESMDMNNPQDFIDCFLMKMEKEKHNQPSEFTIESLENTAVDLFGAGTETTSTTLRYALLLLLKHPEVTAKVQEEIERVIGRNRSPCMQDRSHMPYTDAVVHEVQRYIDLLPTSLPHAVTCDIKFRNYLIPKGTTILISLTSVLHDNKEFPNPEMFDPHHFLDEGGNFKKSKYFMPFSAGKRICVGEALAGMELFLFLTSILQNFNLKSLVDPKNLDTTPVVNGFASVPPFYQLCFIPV
% is set by controls: 0 for no effect and ±100 for the full control effect.

activity, negative = inhibition, inactive:
OC(COc1ccc(OCC(O)CN2CCCCCC2)cc1)CN1CCCCCC1 (configuration not stated) -0.623%
Cc1cc(C(=O)Nc2c(C)n(C)n(-c3ccccc3)c2=O)c2ccccc2n1 -1.95%
CCN(CC)C(=O)COc1ccc(S(=O)(=O)N2CCOCC2)cc1 -37.4%
CN(C)CCO[C@@H](c1ccc(Cl)cc1)c1ccccn1 -11.5% [at 25.6 µM]
c1cc(NNc2cccc(-c3nn[nH]n3)c2)cc(-c2nn[nH]n2)c1 -4.17% [at 11.4 µM]
Cc1cnc(CNc2nc(-c3ccccc3C(F)(F)F)nc3ccccc23)cn1 -16.4% [at 2.29 µM]
CCOC(=O)c1c(C)n(C)c2ccc(OC)c(NC(=O)CN3CCCCC3)c12 -6.07%
CN(CCCNC(=O)c1ccc(/C=N/O)nc1)CCCN(C)Cc1ccccc1 -0.536%
COCCN(C(=O)Nc1ccc(OC)cc1OC)C1CCN(C(C)=O)CC1 -16.3%
C[C@@]1(C(NC(=O)c2cccs2)c2ccc(-c3ccccc3)cc2)C[C@H]1C1CCCCC1 (some centres not stated) -29.1%
N[C@@H](CO)C(=O)NNCc1ccc(O)c(O)c1O -9.21%
C[C@](O)(c1ccccc1)c1nccc2ccccc12 -17.3% [at 11.4 µM]
CCCc1nc(SCC(=O)NNC(=O)C2CCCCC2)c2ccccc2n1 5.32%
CCS(=O)(=O)N1CCC(C(=O)NCCN2CCN(Cc3ccccc3)CC2)CC1 11.7%
C[C@H](O)C(=O)C1=Nc2c(nc(N)[nH]c2=O)NC1 15.9%
COC(=O)[C@@H]1CC[C@H](C)[C@@H](c2ccc(C)cc2)N1C(=O)c1ccc(/C=N\OC[C@@H](C)[C@H](OCc2ccccc2)C(C)C)cc1 -24.2% [at 11.4 µM]
CNc1ncnc2ccc(-c3ccccc3C#N)cc12 -10.6% [at 2.29 µM]
Cc1noc(C)c1-c1ccc2ncnc(NCc3cccnc3)c2c1 -6.6% [at 2.29 µM]
CC(C)(C)NC[C@H](O)COc1cccc2c1CCC(=O)N2 8.94% [at 25.6 µM]
CCOC(=O)N/N=C/c1ccccc1F -7.31%
CN1CCN([C@@H]2Cc3ccccc3Sc3ccc(Cl)cc32)CC1 -20.1%
COc1ccccc1CNc1ncncc1-c1ccc(C(=O)N(C)C)cc1 -24.3% [at 2.29 µM]
CON1C(=O)C(=O)N(OC)C(C)(C)C1C (configuration not stated) -9%
O=C(O)CC(c1ccccc1)n1cnnn1 (configuration not stated) -6.07%
CC(=O)NNC(=O)N1Cc2ccccc2Oc2ccc(Cl)cc21 -14.7%
CCc1nnc(NC(=O)CSc2ncnc3c2cnn3-c2ccc(OC)cc2)s1 1.56%
O=C(Cc1ccccc1)NC1CCN(S(=O)(=O)c2ccc(C(=O)O)cc2)CC1 -17.5%
Clc1ccc(Cn2c(CN3CCCC3)nc3ccccc32)cc1 -38.8% [at 25.6 µM]
Cn1cccc1CC(=O)N/N=C\c1cccs1 -23.2%
CN1CCN(c2ncc3nc(-c4cccs4)c(=O)n(C[C@H]4CCCO4)c3n2)CC1 16.1%
COCn1c2ccccc2c2nnc(C(C)=O)nc21 13.8% [at 11.4 µM] and -8.55% [at 11.4 µM]
CCOc1ccc(CCNC(=O)C2CC(=O)N(C3CCCC3)C2)cc1OCC (configuration not stated) -18.7%
CCOc1[nH]n(-c2ccccc2)c(=O)c1C=Nc1ccc(Cl)cc1 -81.7%
N[C@]1(C(=O)O)CCc2cc(P(=O)(O)O)ccc21 -9.65%

AC50, active:
C=CCn1c(Cc2c[nH]c3ccccc23)nnc1SCC(=O)NCc1ccccc1 14.1 µM
O=C(c1ccco1)N1CCC2(CCN(Cc3ccncc3)CC2)CC1 7.94 µM
CCCSC1=C(C#N)C(c2cccnc2)C(C(=O)OCC)=C(c2ccccc2)N1 (configuration not stated) 8.91 µM
O=C(Cc1ccccc1I)Nc1ccccc1 25.1 µM
Cc1ccc(NS(=O)(=O)c2ccc(OCC(=O)Nc3cccc([N+](=O)[O-])c3)c(C)c2)cc1 1.26 µM
O=c1nc(N2CCOCC2)ccn1-c1nc(-c2ccccc2)oc1-c1ccccc1 4.47 µM
COC(=O)c1c(-c2ccc3ccccc3c2)csc1NC(=O)Cc1ccc(OC)c(OC)c1 0.447 µM
COC(=O)[C@@]1(Cc2ccc(F)cc2)[C@H]2c3cc(C(=O)N4CCCC4)n(Cc4ccccc4)c3C[C@H]2CN1C(=O)c1ccccc1 3.98 µM
Cc1nn(-c2ccc(F)cc2)c(C)c1NS(=O)(=O)c1ccc2ccccc2c1 12.6 µM
Cc1ccc(C)c(OCCCC(C)(C)C(=O)O)c1 6.31 µM
Cc1cc(C)cc(OCC(=O)NNC(=O)c2cc(C)[nH]n2)c1 28.2 µM
CCOC(=O)c1cnc(SCCc2ccccc2)nc1N 11.2 µM
Cc1cc(C)n(-c2nc(NCC(C)O)c3c4c(sc3n2)COC(C)(C)C4)n1 (configuration not stated) 15.8 µM
CCCNC(=S)Nc1ccc(Br)cc1 14.1 µM
Cc1ccccc1Cn1cc(NC(=O)CSc2nc3c(c(C(F)(F)F)n2)CCc2ccccc2-3)cn1 1.78 µM
CSc1ccccc1NC(=O)CSCc1ccc(C)cc1 10 µM
O=C(NCCc1c[nH]c2ccccc12)[C@@H]1C[C@H]1[C@@H](NP(=O)(c1ccccc1)c1ccccc1)c1ccccc1 0.251 µM
CCOC(=O)C1=C(O)C(=O)N(Cc2ccccc2)C1 3.98 µM
N#CC(C#N)=NNc1ccc2cn[nH]c2c1 2.51 µM
COc1ccc(C(=O)n2c(SC)nc3cc4c(cc32)OCCO4)cc1 1.41 µM
Cn1cc(/C=N/n2cnc3scc(-c4ccccc4)c3c2=O)c2ccccc21 5.01 µM
CC(=O)C1=C(O)C=C(c2ccco2)CC1c1ccco1 (configuration not stated) 7.94 µM
CC(=O)c1c(C(C)=O)c(C)n(NC(=O)c2ccncc2)c1C 1.58 µM
